The record followed here is PubChem BioAssay.

A short description of test [1]: reducers of endogenous Her2 protein level, primary screen, SKBR3 breast tumor cells, AlphaScreen, ATP viability (AID 461;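 active means Her2 level under about 52% in both replicate screens, with viability over 70% of control, limit read from the data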;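 on Her2 level: lower value means less Her2 protein in the cells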;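 on viability: percent of carrier control wells set as 100% viability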). Conditions: 18-24 h, measured here: SKBR3 viability, ATP luminescence, at 10 µM. In general terms: In Alpha technology, singlet oxygen from a donor bead excites a nearby acceptor bead.
Test [2] concerns the target Receptor tyrosine-protein kinase erbB-2 (Homo sapiens) (UniProt P04626). The description is as above. The settings on record: 18-24 h, at 10 µM, stronger effect = lower value.
Test [3] can be described thus: SK-BR-3 cell growth inhibitors, pilot screen, 24 h, human (AID 572).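 Further: compound exposure lasted between 18 and 24 h rather than exactly 24 h; 100% = carrier-treated control wells.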 The settings on record: SK-BR-3 viability, CellTiter-Glo luminescence, at 10 µM, stronger effect = lower value. For orientation: In ATP-based viability assays light output follows the ATP content of the culture.
A short description of test [4]: HUVEC growth inhibition – cell-based, human, primary screen (AID 575;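 active means viability at or below 30% in both replicate assays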;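 further: 100% = median of untreated cell wells with 0.1% DMSO on each plate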). The settings on record: HUVEC proliferation, CellTiter-Glo luminescence, 72 h; at 10 µM; stronger effect = lower value.
Test [5] in a line: growth inhibitors of H69AR lung tumor, primary screen, human, duplicate replicates (AID 580;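 active means viability at or under a set limit in both replicates, limit being median viability minus 3 SD, cut at about 48% in these data, passing the limit was not always enough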;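 further: 100% = mean luminescence of untreated wells and 0% = no signal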). Conditions: H69AR lung tumor cells viability, ATP luminescence, 72 h; at 10 µM; stronger effect = lower value.
Test [6] in a line: reversal of MRP1-mediated doxorubicin resistance, pilot screen, H69AR cells, doxorubicin co-treatment (AID 601;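 active means viability loss from added drug above about 55%, and viability with drug at most 40%, in both replicates, limit read from the data, passing the limit was not always enough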). The settings on record: CellTiter-Glo, 72 h, at 10 µM; for differential viability (reversal): stronger effect = higher value.
Test [7] can be described thus: 384-well plate pilot, post-Golgi transport modulator project, inhibition of yeast transport mutant growth (AID 636; in the data active means inhibition above about 31%). The settings on record: absorbance 615 nm, about 18 h, stronger effect = higher value.
Test [8] in a line: growth suppression of yeast trafficking mutant, preliminary HTS, modulators of trafficking downstream of Golgi apparatus project, 1536-format plate, OD 615 nm (AID 637; in the data active means inhibition above about 30%). The settings on record: yeast transport mutant growth, absorbance 615 nm, 18 h; stronger effect = higher value.
The nature of test [9]: OD615 S. cerevisiae growth inhibition, permissive medium, pilot counter-assay, permissive growth control for S. cerevisiae lifespan shortening project (AID 705;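 active means growth inhibition above 25% in both replicates, a cutoff set 3 SD above the mean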). Conditions: OD615, 24 h, at 10 µM, stronger effect = higher value.
A short description of test [10]: Restrictive medium S. cerevisiae growth inhibition, OD615, pilot screen of yeast lifespan reduction project, restrictive growth control (AID 706;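 active means growth inhibition above a set limit, 3 SD over mean compound inhibition, in both replicates, cut at about 43% in these data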;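 further: modified DeaD lifespan yeast strain shifted to restrictive glucose medium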). The settings on record: OD615, 48 h, at 10 µM, stronger effect = higher value.
Test [11] can be described thus: viability gain of MRP-1-high H69AR cells under doxorubicin, pilot screen, MRP-1 activator project, CellTiter-Glo, duplicate (AID 807;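 active means viability increase at or above a cutoff of the median across tested compounds plus 3 SD, cut at about 8.5% in these data, passing the limit was not always enough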;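 further: compound pretreatment 18-22 h then 72 h combined with doxorubicin; 0% = doxorubicin alone and 100% = vehicle without doxorubicin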). Conditions: H69AR viability with doxorubicin, CellTiter-Glo luminescence; at 10 µM; stronger effect = higher value.
Test [12] in a line: growth suppression of beta-catenin knockout HCT116, pilot screen, human colon tumor cells (AID 823;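 active means cell viability at or below a set limit in both duplicate runs, the limit being the all-compound median minus 4 SD, cut at about 23% in these data, passing the limit was not always enough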;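 further: 0% = wells killed by 20 µM Hyamine and 100% = untreated DMSO cell wells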). Conditions: CellTiter-Glo, 60 h, at 10 µM, stronger effect = lower value.
Test [13] in a line: growth suppression of PTEN-deleted HCT116, pilot screen, cell-based, HCT116 clonal line, CellTiter-Glo (AID 824;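 active means viability at or below 27.92% in each of two runs, the all-compound median minus 4 SD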;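 further: 0% = 20 µM Hyamine control and 100% = vehicle cell control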). The settings on record: 60 h, at 10 µM, stronger effect = lower value.
The nature of test [14]: inhibitors of the yeast RAM network, pilot screen, dse1pr::URA3 reporter, 5-FOA selection (AID 869;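 active means inhibition over a set limit, the all-compound mean plus 3 SD, in both replicate runs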;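 further: 0% = DMSO wells with no growth and 100% = 10 µM 1-NA-PP1 with full growth; RAM network block rescues cells from 5-FOA so hits raise OD615 growth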). The settings on record: S. cerevisiae dse1pr::URA3 5-FOA growth, OD615, 2 d; at 10 µM; stronger effect = higher value; strain carries analog-sensitive mutant Cbk1 kinase.
Test [15] in a line: RAM signaling pathway blockade in yeast – S. cerevisiae, Pdr1DBD-CYC8 efflux-inhibited sensitized strain, primary screen (AID 1298;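 active means RAM network inhibition above 8.4% in each of two replicates, 3 SD over the compound average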;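 further: 0% = DMSO untreated cells without growth and 100% = 10 µM 1-NA-PP1 full growth; higher means more yeast growth rescued from 5-FOA killing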). The settings on record: S. cerevisiae cbk1-as DSE1-URA3 strain, 5-FOA growth OD615, 2 d; at 50 µM; stronger effect = higher value.
[16] abbreviates: H69AR cells + 2 uM doxorubicin, measured here: viability with 2 uM doxorubicin, stronger effect = lower value.
Where [17] appears, read: H69AR cells, compound alone cytotoxicity.

Records with an inconclusive call do not appear. Calls of active or inactive are those of the source.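 How the source made its calls, unless noted: active means viability at or below 10% of carrier control in both of two separate runs; inconclusive means viability at or below 10% in only one of the two runs; inactive means the rest.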

Receptor tyrosine-protein kinase erbB-2 (Homo sapiens), sequence (P04626 whole entry, looked up): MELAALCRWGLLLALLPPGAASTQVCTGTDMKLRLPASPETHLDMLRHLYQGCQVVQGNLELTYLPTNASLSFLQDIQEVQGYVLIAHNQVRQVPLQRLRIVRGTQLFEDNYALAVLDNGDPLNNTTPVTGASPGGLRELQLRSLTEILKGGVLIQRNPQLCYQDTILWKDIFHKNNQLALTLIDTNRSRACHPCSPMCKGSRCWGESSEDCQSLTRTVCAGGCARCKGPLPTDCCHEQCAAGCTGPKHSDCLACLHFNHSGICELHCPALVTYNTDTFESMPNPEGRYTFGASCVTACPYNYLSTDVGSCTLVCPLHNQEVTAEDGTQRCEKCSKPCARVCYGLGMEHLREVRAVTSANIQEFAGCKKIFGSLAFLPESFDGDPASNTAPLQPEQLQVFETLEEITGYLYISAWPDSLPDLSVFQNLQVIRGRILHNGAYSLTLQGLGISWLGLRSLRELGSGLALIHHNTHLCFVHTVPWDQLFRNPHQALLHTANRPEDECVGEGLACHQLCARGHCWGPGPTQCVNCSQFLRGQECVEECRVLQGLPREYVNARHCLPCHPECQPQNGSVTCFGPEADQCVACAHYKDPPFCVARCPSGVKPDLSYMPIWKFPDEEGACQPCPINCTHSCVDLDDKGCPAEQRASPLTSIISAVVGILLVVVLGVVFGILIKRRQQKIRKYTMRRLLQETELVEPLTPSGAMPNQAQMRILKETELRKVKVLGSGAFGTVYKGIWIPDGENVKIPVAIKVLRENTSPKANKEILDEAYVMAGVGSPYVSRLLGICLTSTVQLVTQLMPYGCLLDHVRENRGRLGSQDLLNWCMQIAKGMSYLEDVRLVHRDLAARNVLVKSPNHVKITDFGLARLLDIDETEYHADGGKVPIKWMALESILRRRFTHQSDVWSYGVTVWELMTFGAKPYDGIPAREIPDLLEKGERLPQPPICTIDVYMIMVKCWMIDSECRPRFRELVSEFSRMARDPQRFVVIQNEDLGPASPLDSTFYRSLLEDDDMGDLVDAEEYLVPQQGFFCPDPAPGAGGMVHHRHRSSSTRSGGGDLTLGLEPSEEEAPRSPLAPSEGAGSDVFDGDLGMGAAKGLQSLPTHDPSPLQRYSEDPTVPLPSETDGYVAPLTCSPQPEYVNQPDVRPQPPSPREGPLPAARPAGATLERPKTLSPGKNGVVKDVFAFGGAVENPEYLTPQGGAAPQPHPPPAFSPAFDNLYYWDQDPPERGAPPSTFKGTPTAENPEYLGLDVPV

The viability is a read-out of living cells in per cent, often relative to untreated cells. A word on the inhibition: it is the relative decrease from the control value, in per cent. In the case of `COc1ccccc1NC(=O)CSc1nnc(Cc2cccn2C)n1-c1ccc(F)cc1`, the viability was 96.5% in test [1]; 96.5% (inactive) in [3]; 95.4% (inactive) in [4]; 71.8% (inactive) in test [5]; 84.9% in test [6] (setting [16]); 71.8% in test [6] (setting [17]). The viability is 86.7% (inactive) in [12] and 86.8% (inactive) in test [13]. Besides, in [2], the Her2 level was 86% (inactive). Moreover, the differential viability (reversal) in [6] (H69AR cells + 2 uM doxorubicin) was -13.1% (inactive). Besides, the inhibition in test [7] is -4.8% (inactive); in test [8], -2.67% (inactive); in test [14], 2.05% (inactive). In addition, the growth inhibition is -3.11% (inactive) in test [9] and 10.8% (inactive) in [10]. In addition, the viability increase in test [11] was -4.45% (inactive). Further, the RAM network inhibition in [15] is 2.25% (inactive).

For `CCCN1CC23C=CC(O2)C(C(=O)O)C3C1=O` (stereo not given), the viability was 81.5% in [1]; 81.5% (inactive) in test [3]; 85.4% (inactive) in test [4]; 98.1% (inactive) in test [5]; 99.7% in [6] (setting [16]); 98.1% in test [6] (setting [17]). Also, the viability is 100% (inactive) in test [12] and 101% (inactive) in test [13]. Further, the Her2 level in test [2] is 94% (inactive). For the same molecule, the differential viability (reversal) in test [6] (H69AR cells + 2 uM doxorubicin) is -1.58% (inactive). Further, the inhibition was -3.87% (inactive) in [7], 0.16% (inactive) in test [8] and 1.96% (inactive) in test [14]. The growth inhibition in [9] was -2.17% (inactive); in [10], 2.93% (inactive). For the same molecule, the viability increase in [11] was -0.49% (inactive). In test [15], the RAM network inhibition was -1.04% (inactive).

With `CCCC(=O)N1CC(=O)Nc2ccc(C)cc2C1c1ccc(F)cc1` (stereo not given), the viability in [1] was 86%; in [3], 86% (inactive); in test [4] it was 79.9% (inactive); in [5], 97.4% (inactive); in test [6] (setting [16]) it was 77.1%; in [6] (setting [17]) it was 97.4%. Besides, the viability in test [12] is 82.2% (inactive); in test [13] it was 84.2% (inactive). Also, the Her2 level in [2] was 101% (inactive). The differential viability (reversal) in test [6] (H69AR cells + 2 uM doxorubicin) is 20.3% (inactive). The inhibition in [7] is -2% (inactive); in [8], 0.16% (inactive); in [14], 1.42% (inactive). Further, the growth inhibition in [9] is -8.09% (inactive); in [10] it was -8.8% (inactive). Further, the viability increase in [11] is -3.73% (inactive). The RAM network inhibition in test [15] was 2.82% (inactive).

Take `Cc1nc2sc(C(c3cccs3)N3CCC(C(N)=O)CC3)c(O)n2n1` (stereo not given): the viability in test [1] was 92.5%; in [3] it was 92.5% (inactive); in test [4], 100% (inactive); in test [5], 91.8% (inactive); in test [6] (setting [16]), 96.2%; in [6] (setting [17]), 91.8%. Also, the viability in [12] was 101% (inactive); in test [13] it was 94.2% (inactive). The Her2 level in test [2] was 128% (inactive). Further, in test [6] (H69AR cells + 2 uM doxorubicin), the differential viability (reversal) is -4.42% (inactive). Also, the inhibition in [7] was -3.73% (inactive); in [8] it was -1% (inactive); in [14] it was 0.69% (inactive). The growth inhibition is -0.435% (inactive) in [9] and 3.77% (inactive) in test [10]. Also, the viability increase in test [11] is -0.3% (inactive). For the same molecule, the RAM network inhibition in test [15] is 4.12% (inactive).

Turning to `COC(=O)c1cc(OC)c(OC)cc1NC(=O)c1ccc(Br)o1`, the viability in [1] was 85.5%; in [3], 85.5% (inactive); in test [4], 101% (inactive); in test [5] it was 87.6% (inactive); in [6] (setting [16]), 93%; in test [6] (setting [17]), 87.6%. For the same molecule, the viability in test [12] was 96% (inactive); in test [13], 86.1% (inactive). Further, the Her2 level in test [2] is 84% (inactive). Also, the differential viability (reversal) in [6] (H69AR cells + 2 uM doxorubicin) was -5.39% (inactive). The figures for the inhibition in test [7], in test [8] and in [14] were 0.13% (inactive), 3% (inactive) and 3.2% (inactive), respectively. For the same molecule, the growth inhibition in [9] was -14.5% (inactive); in test [10], -3.21% (inactive). In addition, the viability increase in test [11] is -0.2% (inactive). Besides, the RAM network inhibition in test [15] was 4.75% (inactive).
